Laboratory results taken from PubChem BioAssay AID618 (Sanford-Burnham Center for Chemical Genomics, 2007).
The campaign covered roughly 87,000 compounds. About 540 (0.62%) were called active. How the calls were made is not given here. Shown is part of a subset that was picked to be rich in actives. Entries with a potency or affinity are not part of this list.

Test: MT1-MMP gene expression reporter suppression – cell-based, luciferase reporter, luminescence (AID 618);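 further: actives suppress MT1-MMP promoter-driven transcription so potencies describe inhibitors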
Details: MT1-MMP promoter luciferase reporter cells

outcome, inactive:
COc1cccc(-c2cn3nc(C)c(C)nc3n2)c1, Cc1cc2nc(-c3ccc(NC(=O)C(C)C)cc3)oc2cc1C, CCOc1cccc(NC(=O)C2CC(=O)N(C)C2)c1 (stereo unspecified), CCOCCCn1c(SCC(=O)NC(C)(C)C)nc2ccccc2c1=O, CCN(C(=O)Cc1ccc(Br)cc1)C1CCCCC1, CC1NC(=O)NC1CCCCC(=O)O (stereo unspecified), CCc1ccc(OCc2ccc(C(=O)NCc3ccccn3)o2)cc1, CCOC(=O)C(C)Oc1cccc2c(=O)n(CC(=O)N3CCc4ccccc43)ccc12 (stereo unspecified), CCC(C)NC(=O)Nc1ccc2c(c1)N(C)C(=O)c1ccccc1S2 (stereo unspecified), CC1=CC(C)(C)N(C(=O)CN2C(=O)c3ccccc3C2=O)c2ccccc21, Cc1nn(C)c(C)c1CN(C)C(=O)c1cc2n(n1)C(C(F)(F)F)CC(c1cccs1)N2 (stereo unspecified), CCC1=C2CC[C@H]3C(=O)N(CC(=O)OC)C(=O)[C@H]3[C@H]2[C@@]2(Cc3ccccc3)C(=NCCc3c[nH]c4ccccc34)OC(=O)N2C1=O, Cc1ccc(C2C(C#N)=C(N)Oc3n[nH]c(C)c32)cc1 (stereo unspecified), Cc1ccc(C(=O)Nc2sc3c(c2C#N)CCCCC3)cc1C, Cc1ccccc1C1CC(c2ccc(F)cc2)Nc2nc(N)nn21 (stereo unspecified), CC(C)NC(=O)c1c2c(nc3ccccc13)CCCC2, Cc1cc(C)n(C(=O)CN2C(=O)c3ccccc3C2=O)n1, O=C(c1cn(-c2ccccc2)nc1-c1ccncc1)N1CCCCC1, COc1cc2c(cc1OC)C1C/C(=N\O)C(CC(C)C)CN1CC2 (stereo unspecified), COc1ccc(-c2nc(-c3cccs3)c(-c3cccs3)[nH]2)cc1O, Cc1cc(N2CCC(C)CC2)n2ncc(-c3ccccc3)c2n1, CC1CCCc2sc3nc(N4CCN(CCO)CC4)n4ncnc4c3c21 (stereo unspecified), O=[N+]([O-])/C(C(Cl)=C(Cl)Cl)=C(\Nc1ccc(F)cc1)n1cncn1, COc1cc2c(cc1OC)C1Cc3ccc(OC)c(OC)c3CN1CC2 (stereo unspecified), CCOc1ccc(S(=O)(=O)N(C)c2ccc(OCC(=O)N3CCOCC3)cc2)cc1, Clc1ccc2nc(N3CCCCC3)sc2c1, O=C(CSc1nnc(CNC(=O)c2cccs2)o1)NCCc1ccccc1, Cc1nnc(SCCn2c(N3CCN(C)CC3)nc3c2c(=O)n(C)c(=O)n3C)s1, COc1ccc(-c2ccc(-c3noc(-c4ccc(OC)c(OC)c4)n3)c(OC)n2)cc1, Cc1ccc(NC(=O)c2cccs2)cc1, Cc1c(C(=O)OC(C)CCN(C)C)oc2ccccc12 (stereo unspecified), COc1cccc(NC(=O)C(=O)N2CCOCC2)c1, COC(=O)c1nn(-c2c(C)n(C)n(-c3ccccc3)c2=O)cc1O, CCn1c(-c2ccco2)nc2ccccc21, CC(C)C(=O)N1CCc2cc(-c3csc(N)n3)ccc21, Nc1cc(=O)[nH]c(SCc2nc3ccccc3n2Cc2ccccc2)n1, c1ccc(-c2noc(-c3ccco3)n2)nc1, C/C=C/COC(=O)c1[nH]c2c(c1C)C(=O)CC(c1ccc(N(C)C)cc1)C2 (stereo unspecified), CCOC(=O)N1CCN(C(=O)Cn2cc3c(n2)CCCC3)CC1, O=C1CC(c2ccco2)c2ccc3ccccc3c2N1 (stereo unspecified), COc1cc(NC(=O)CSc2ncnc3c2cnn3Cc2ccccc2)cc(OC)c1, CCOC(=O)c1ccc(N=CC2=C(O)CC(c3ccco3)CC2=O)cc1 (stereo unspecified), COc1ccc(OC)c(CNn2c(-c3cccc(C)c3)nc3ccccc3c2=O)c1, Cc1cccn2c(=O)c3cc(C(=O)NCc4ccco4)c(=N)n(CCOCCO)c3nc12, CN1/C(=C\C(=O)C(F)F)C(C)(C)c2ccccc21, Cc1ccc(NC(=O)CN(C)C(=O)CSc2nc3ccccc3c(=O)n2Cc2ccco2)cc1, COc1ccc(NC(=O)CSc2nnc(-c3cccnc3)o2)cc1, CCn1ncc(Br)c1C(=O)Nc1ccc(F)cc1F, Cc1ccc(NC(=O)c2ccccc2)cc1, O=C(NCCc1ccccc1)C1CC(c2ccccc2O)=NO1 (stereo unspecified), Cc1ccc(-c2nc3ccccn3c2NC(=O)c2ccco2)cc1, Clc1cc(Cl)c(OCc2nc(-c3ccccn3)no2)cc1Cl

outcome, active:
COc1ccc(CCN2CCC(Nc3nc4ccccc4n3Cc3ccc(F)cc3)CC2)cc1, CSc1cc(-c2ccccc2)n(Cc2c(Cl)cccc2Cl)c(=O)c1C#N, COc1ccc(-c2c/c(=N\c3nc(-c4ccccc4)c(C)s3)c3ccccc3o2)cc1O, CN=c1scc(C)n1/N=C/c1ccc(O)cc1O, COC(=O)[C@@H]1C[C@H]2CC[C@H](O)C[C@H]2N1Cc1ccc(-c2ccccc2)cc1, Cc1c(C(=O)OCCOC(C)C)[nH]c2c1C(=O)CC(c1ccco1)C2 (stereo unspecified), COc1ccc(C(=O)Nc2ccc(C)cn2)c(OC)c1, COC(=O)c1ccc(Oc2cc(C)nc(-n3nc(C)cc3C)n2)cc1, COc1cc(-c2nnc3n2N=C(c2ccccc2)CS3)cc(OC)c1OC
